Experiment [1] in a line: A CellTox Green Cytotoxicity Assay to monitor cytotoxicity in HEK293 cells - 40 hour (AID 1224871). Also: nearly all actives have a fitted effect of over 45% in size. Also: potency is read from the fitted curve at half-maximal effect. As to cytotoxicity increase: % is scaled to controls: 0 for no effect and ±100 for the full control effect. A digest of the protocol: (§1)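 Read-out: fluorescence of a cell-impermeant cyanine dye staining DNA of dead cells, proportional to cytotoxicity. HEK293, 600 cells/well with reagent, compound (23 nL DMSO) added after 5 h; reads at 0, 8, 16, 24, 32, 40 h.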
Experiment [2] can be described thus: qHTS RealTime-Glo MT Cell Viability Assay in HEK293 cells - 16 hour (AID 1224872). Also: nearly all actives have a fitted effect of over 50% in size. Also: potency is read from the fitted curve at half-maximal effect. As to activity change, negative = cytotoxicity: top concentration of the series differs between compounds; % is scaled to controls: 0 for no effect and ±100 for the full control effect. A digest of the protocol:
(§2)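 Homogeneous bioluminescent viability format in HEK293 cells (600 cells/well). Following 5 h at 37 C/5% CO2, 23 nL compound was pintooled; the signal was measured repeatedly during 40 h incubation.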
For orientation: In qHTS, concentration-response curves come from the screen itself.

The nature of experiment [3]: A CellTox Green Cytotoxicity Assay to monitor cytotoxicity in HEK293 cells - 24 hour (AID 1224875). Also: series mostly up to about 77 µM; % is scaled to controls: 0 for no effect and ±100 for the full control effect; nearly all actives have a fitted effect of over 45% in size. A digest of the protocol:
as §1

A short description of experiment [4]: A CellTox Green Cytotoxicity Assay to monitor cytotoxicity in HepG2 cells - 16 hour (AID 1224876). Also: % is scaled to controls: 0 for no effect and ±100 for the full control effect; nearly all actives have a fitted effect of over 45% in size. A digest of the protocol:
(§3)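 HepG2, 600 cells/well premixed w/ CellTox Green; 5 h settle, 37 C/5% CO2; pintool cpd add (DMSO); 37 C, 40 h; fluorescence read at 0, 8, 16, 24, 32, 40 h.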

A short description of experiment [5]: qHTS RealTime-Glo MT Cell Viability Assay in HepG2 cells - 32 hour (AID 1224877). Also: nearly all actives have a fitted effect of over 55% in size. Also: potency is read from the fitted curve at half-maximal effect. As to activity change, negative = cytotoxic: % is scaled to controls: 0 for no effect and ±100 for the full control effect. Summed up: (§4)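 Cell number in HepG2 cultures estimated from NanoLuc luminescence generated by metabolic reduction of a prosubstrate by living cells. The homogeneous, nonlytic format allowed repeated reads at 0, 8, 16, 24, 32 and 40 h of compound exposure.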
Experiment [6] can be described thus: qHTS RealTime-Glo MT Cell Viability Assay in HEK293 cells - 0 hour (AID 1224880). Also: top concentration of the series differs between compounds; % is scaled to controls: 0 for no effect and ±100 for the full control effect; nearly all actives have a fitted effect of over 45% in size. Summed up: (§5)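 Luminescence readout at each listed time point; HEK293, 600 cells/well, RealTime-Glo MT reagent added with cells; compounds pinned (23 nL in DMSO) after 5 h at 37 C; continuous culture at 37 C.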
A short description of experiment [7]: A CellTox Green Cytotoxicity Assay to monitor cytotoxicity in HEK293 cells - 32 hour (AID 1224881). Also: % is scaled to controls: 0 for no effect and ±100 for the full control effect; nearly all actives have a fitted effect of over 40% in size. Summed up:
as §1

Experiment [8] is described as follows: A CellTox Green Cytotoxicity Assay to monitor cytotoxicity in HepG2 cells - 0 hour (AID 1224882). Also: % is scaled to controls: 0 for no effect and ±100 for the full control effect; nearly all actives have a fitted effect of over 35% in size. A digest of the protocol:
as §3

Experiment [9] can be described thus: A CellTox Green Cytotoxicity Assay to monitor cytotoxicity in HEK293 cells - 8 hour (AID 1224884). Also: % is scaled to controls: 0 for no effect and ±100 for the full control effect; nearly all actives have a fitted effect of over 35% in size. Summed up: as §1
Experiment [10] is described as follows: qHTS RealTime-Glo MT Cell Viability Assay in HepG2 cells - 16 hour (AID 1224885). Also: nearly all actives have a fitted effect of over 50% in size. Also: potency is read from the fitted curve at half-maximal effect. As to activity change, negative = cytotoxic: % is scaled to controls: 0 for no effect and ±100 for the full control effect. A digest of the protocol: as §4
Experiment [11] can be described thus: qHTS RealTime-Glo MT Cell Viability Assay in HEK293 cells - 8 hour (AID 1224887). Also: nearly all actives have a fitted effect of over 50% in size. Also: potency is read from the fitted curve at half-maximal effect. Summed up: as §5
Experiment [12] can be described thus: A CellTox Green Cytotoxicity Assay to monitor cytotoxicity in HEK293 cells - 16 hour (AID 1224888). Also: % is scaled to controls: 0 for no effect and ±100 for the full control effect; nearly all actives have a fitted effect of over 35% in size. A digest of the protocol: as §1
Experiment [13] can be described thus: qHTS RealTime-Glo MT Cell Viability Assay in HepG2 cells - 0 hour (AID 1224889). Also: % is scaled to controls: 0 for no effect and ±100 for the full control effect; nearly all actives have a fitted effect of over 50% in size. Summed up:
as §4

A short description of experiment [14]: A CellTox Green Cytotoxicity Assay to monitor cytotoxicity in HepG2 cells - 8 hour (AID 1224890). Summed up:
as §3

Experiment [15] can be described thus: qHTS RealTime-Glo MT Cell Viability Assay in HEK293 cells - 40 hour (AID 1224874). The conditions noted are these: RealTime-Glo luminescence; max response: active compounds read low. A digest of the protocol: as §5
Experiment [16] in a line: A CellTox Green Cytotoxicity Assay to monitor cytotoxicity in HepG2 cells - 24 hour (AID 1224878). Also: nearly all actives have a fitted effect of over 45% in size. Also: potency is read from the fitted curve at half-maximal effect. A digest of the protocol:
as §3

A short description of experiment [17]: A CellTox Green Cytotoxicity Assay to monitor cytotoxicity in HepG2 cells - 40 hour (AID 1224879). Also: nearly all actives have a fitted effect of over 40% in size. Also: potency is read from the fitted curve at half-maximal effect. Summed up: as §3
A short description of experiment [18]: A CellTox Green Cytotoxicity Assay to monitor cytotoxicity in HepG2 cells - 32 hour (AID 1224883). Also: nearly all actives have a fitted effect of over 50% in size. Also: potency is read from the fitted curve at half-maximal effect. A digest of the protocol: as §3
Experiment [19] is described as follows: qHTS RealTime-Glo MT Cell Viability Assay in HEK293 cells - 24 hour (AID 1224886). Also: nearly all actives have a fitted effect of over 50% in size. Also: potency is read from the fitted curve at half-maximal effect. Summed up: as §2

The structures appear in SMILES notation. Where “and” joins values, the source holds several entries; their conditions need not be identical. Equal values may be shown once. A number with no mark means an inactive call. Records with an inconclusive call do not appear. Calls of active or inactive are those of the source. Calls follow the shape of the dose curve; as a rule, active = well fitted curve in the direction sought with a large enough effect in the repeat runs; inconclusive = weak or mixed curves; inactive = no such curve, though single readings can be large; an effect the other way counts as inactive or inconclusive.

For the compound `CN1CCCCC1CCN1c2ccccc2Sc2ccc(S(C)=O)cc21` (stereo not given), the Potency result in experiment [1], in experiment [2], in experiment [3], in experiment [4], in experiment [5] and in experiment [6] was “inactive” throughout. The Potency result in [7], in experiment [8], in experiment [9], in experiment [10], in experiment [11] and in experiment [12] was “inactive” in each case. Moreover, the Potency result in experiment [13] and in [14] was “inactive” throughout.

Regarding `O=c1[nH]c2ccccc2n1CCCN1CCN(C(c2ccccc2)c2ccccc2)CC1`, the Potency entry in [1], in experiment [3], in experiment [6], in [7], in experiment [8] and in experiment [9] was “inactive” in each case. Besides, the Potency result in experiment [12] and in [13] was “inactive” throughout. In addition, the Potency was 10.7 µM (active) in [2]; 12 µM (active) in experiment [15]; 26.8 µM (active) in experiment [5]; 23.9 µM (active) in experiment [16]; 23.9 µM (active) in experiment [17]; 23.9 µM (active) in experiment [18]. Besides, the Potency in experiment [19] is 19 µM (active); in experiment [11], 21.3 µM (active).

Turning to `CN(C)c1ccc(C(=C2C=CC(=[N+](C)C)C=C2)c2ccc(N(C)C)cc2)cc1`, the Potency in experiment [1] is 21.9 µM (active) and 21.3 µM (active); in experiment [2], 6.88 µM (active) and 19.5 µM (active) and 7.56 µM (active); in [15], 1.73 µM (active) and 4.9 µM (active) and 1.69 µM (active); in experiment [5] it was 30.7 µM (active) and 24.5 µM (active) and 21.3 µM (active); in experiment [16] it was 10.9 µM (active) and 12.3 µM (active) and 19 µM (active); in [17], 10.9 µM (active) and 12.3 µM (active) and 21.3 µM (active). In addition, the Potency in experiment [18] was 10.9 µM (active) and 11 µM (active) and 19 µM (active); in [10], 21.8 µM (active) and 24.5 µM (active); in experiment [19] it was 5.47 µM (active) and 7.76 µM (active) and 3.01 µM (active); in [11], 21.8 µM (active) and 43.6 µM (active). Also, the Potency result in experiment [3], in experiment [6], in experiment [8], in experiment [9], in experiment [12] and in [13] was “inactive” each time. The Potency entry in experiment [14] is “inactive”.

With `O=C(O)O`, the cytotoxicity increase in [1] is 4.75% [at 6.97 µM]; in experiment [4], -0.218% [at 6.97 µM]; in [17] it was -9.85% [at 6.97 µM]; in experiment [7], -1.24% [at 6.97 µM]; in [18], -9.49% [at 6.97 µM]; in experiment [9], -0.487% [at 6.97 µM]. For the same compound, the cytotoxicity increase in experiment [14] is 4.8% [at 6.97 µM]. In addition, the activity change, negative = cytotoxicity is 1.92% [at 6.97 µM] in experiment [2]; 3.17% [at 6.97 µM] in experiment [6]; -0.471% [at 6.97 µM] in experiment [19]; 1.73% [at 6.97 µM] in experiment [11]; -3.52% [at 6.97 µM] in [13]. Also, the activity change in experiment [3] is 5.15% [at 6.97 µM, active compounds read high]; in [12] it was 1.05% [at 6.97 µM, active compounds read high]. Besides, the activity change, negative = cytotoxic was 7.61% [at 6.97 µM] in [5] and -0.68% [at 6.97 µM] in experiment [10]. In addition, the cytotoxicity in experiment [16] is -2.66% [at 6.97 µM]; in [8] it was 0.722% [at 6.97 µM].

With `O=C(Oc1ccccc1)Oc1ccccc1`, the Potency result in [1], in [2], in experiment [3], in experiment [4], in [16] and in experiment [17] was “inactive” each time. For the same compound, the Potency result in experiment [6], in experiment [7], in experiment [8], in [18], in experiment [9] and in experiment [19] was “inactive” each time. Further, the Potency result in experiment [11], in experiment [12], in experiment [13] and in experiment [14] was “inactive” each time. The Potency in experiment [5] was 48.8 µM (active).

As for `CNc1ccc([N+](=O)[O-])cc1`, the Potency result in [1], in experiment [2], in [3], in experiment [4], in experiment [5] and in experiment [16] was “inactive” throughout. For the same compound, the Potency entry in experiment [17], in [6], in experiment [7], in [8], in [18] and in experiment [9] was “inactive” in each case. Further, the Potency entry in experiment [10], in experiment [19], in experiment [11], in experiment [12], in experiment [13] and in [14] was “inactive” each time.

Values taken from PubChem BioAssay (Tox21).
